Assay outcomes from PubChem.
S2 tox: Viability Counterscreen for Primary qHTS for Inhibitors of ATXN expression; AID 651635, 2014; Potency, µM (doses to about 56.7 µM), most hits filed as cytotoxic; S2 cells (HEK-293 line with an ATXN2-luciferase reporter) viability, CellTiter-Fluor protease fluorescence, 24 h; 0.49% of 400,000 active; further: potency means the concentration at half of the fitted maximal effect; nearly all actives have a fitted effect of over 40% in size
HepG2 viability: qHTS for Inhibitors of TGF-b: Cytotox Counterscreen; 0.76% of 410,000 active; HepG2 CAGA-GFP viability, ATP luminescence, 18 h; Potency, µM (top dose mostly 46.1 µM), without a hit: at the highest dose activity change, negative = cytotoxicity, usual class: cytotoxic; further: potency means the concentration at half of the fitted maximal effect
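HepG2 CAGA-GFP cells (1000/well, DMEM with 1% FBS) received compound, then TGF-beta at 500 pg/mL final, and were incubated 18 hours at 37 degrees C. Viability was read by CellTiter-Glo luminescence. Media-only wells were set as complete cell-killing and DMSO as no toxicity.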
uPA surface inh: qHTS for Inhibitors of Cell Surface uPA Generation. cell surface uPA generation assay, qHTS. Potency, µM (top dose mostly 38.3 µM), for inactives: at the top dose activity change, negative = inhibition, most hits filed as inhibitors. 0.31% of 330,000 active. AID 540303, 2011; active means well fitted inhibition curve with a large enough effect; inconclusive means small, poorly fitted or top-dose-only effect; inactive means no such curve, though single readings can be large or run the other way; tested in mouse RAW 264.7 cells; further: potency means the concentration at half of the fitted maximal effect; on the % scale 0 is the no-effect control and ±100 the full control effect; nearly all actives have a fitted effect of over 55% in size
ATXN2 expr inh: Primary qHTS for Inhibitors of ATXN expression; HEK-293 ATXN2-luciferase reporter, luminescence, 24 h; Potency, µM (highest dose often 57 µM), for inactives: at the top dose activity change, negative = inhibition, most hits filed as inhibitors; 0.72% of 360,000 active; further: potency means the concentration at half of the fitted maximal effect; on the % scale 0 is the no-effect control and ±100 the full control effect; nearly all actives have a fitted effect of over 55% in size
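ATXN2-luciferase reporter cells (luciferase flanked by upstream and downstream ATXN2 gene portions) were treated 24 h at 37 °C with compounds at up to 57 uM. SteadyGlo luminescence gave expression; GF-AFC fluorescence gave viability.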
TGFb SMAD3 inh: qHTS for Inhibitors of TGF-b | HepG2 CAGA-GFP TGF-b/SMAD3 reporter, GFP fluorescence, 18 h; TGF-beta stimulated, 500 pg/mL final | Potency, µM (titrated, usually from 46.1 µM), for inactives: at the highest dose activity, negative = inhibition, actives largely listed as inhibitors | 1.2% of 410,000 active | AID 588855, 2011; further: potency means the concentration at half of the fitted maximal effect; on the % scale 0 is the no-effect control and ±100 the full control effect; nearly all actives have a fitted effect of over 65% in size
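Inhibition was scored as loss of TGF-beta-induced (500 pg/mL final, 18 hours, 37 degrees C) GFP in HEPG2 cells carrying a CAGA-GFP reporter, in DMEM with 1% FBS. Well GFP was summed per cell; Activity was normalised to unstimulated and stimulated DMSO wells, then concentration-response fitting.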
Giardia killer: Small Molecules that selectively kill Giardia lamblia: qHTS; 0.15% of 340,000 active; AID 540267, 2011; activity change, % at 7.66 µM, hits read low; Giardia lamblia trophozoite viability; in the data active means activity change below about -80%; inconclusive means between about -30% and that limit;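 further: parasites exposed to compound for two days anaerobically before the ATP read; on the % scale 0 is the no-effect control and ±100 the full control effect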
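Killing of trophozoites was scored by loss of ATP luminescence after a 48 hrs anaerobic exposure to compounds at 37 deg C, using 100 cells per well.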
An asterisk follows results filed as active; i = inactive; ? = inconclusive; . = no result shown; ! = a repeat was not active. An excerpt weighted towards active compounds, which were near 2.6% of everything screened. Unless noted, the call rests on the fitted dose curve; in most records, active means well fitted curve in the direction sought with a large enough effect; inconclusive means small, poorly fitted or top-dose-only effect, or another doubt; inactive means no such curve, though single readings can be large; an effect the other way counts as inactive or inconclusive.

SMILES	S2 tox	HepG2 viability	uPA surface inh	ATXN2 expr inh	TGFb SMAD3 inh	Giardia killer
Oc1ccc(C[C@H]2CNCCN2CCc2cccc(F)c2)cc1	i	-9%	-20%	-3%	-4%	-5
CCN(CC)S(=O)(=O)c1ccc(S(=O)(=O)Nc2ccc3c(c2)oc2ccccc23)cc1	i	-76%	2%	-15%	?	28
C[C@@H]1CN([C@H](C)CO)C(=O)c2c(c3ccccc3n2C)-c2ccccc2CO[C@H]1CN(C)Cc1cccc(C(=O)O)c1	i	4%	.	11%	-1%	.
COc1ccc(N(C)C(=O)c2cn(CC(C)C)c(=O)c3cc(OC)c(OC)cc23)c(OC)c1	i	7.1µM*	3%	-15%	0%	-5
CC(C)(C)OC(=O)NCc1ccc(NC(=O)c2nc[nH]c2C(=O)NCCNC(=O)c2[nH]cnc2C(=O)Nc2ccc(CNC(=O)OC(C)(C)C)cc2)cc1	?	1%	14%	-29%	8%	0
Cc1ccc(NC(=O)c2c(NC(=O)C(F)(F)F)sc3c2CCCCC3)cc1	.	-60%	.	.	1.1µM*	.
CCOC(=O)C1=C(C)c2ccccc2N(C(=O)OC)C1(C)C(=O)OCC (stereo not drawn)	.	-78%	?	?	13µM*	-13
Oc1ccccc1C(Nc1nccs1)c1ccc2cccnc2c1O (stereo not drawn)	i	-17%	5%	7.1µM*	?	8
C=C1CC2(CC(c3ccccc3)OC(c3ccccc3)C2)OC1=O (stereo not drawn)	.	11µM*	-4%	?	?	8
Clc1ccc(-n2ncc3c(N4CCCCCC4)ncnc32)cc1	i	0%	?	-16%	6%	?
CC1c2ccccc2CN1NC(=O)c1ccc(Cl)c(S(N)(=O)=O)c1 (stereo not drawn)	i	.	.	3%	.	.
C(=C\c1ccnc2ccccc12)/c1ccc(-[n+]2cc[n+](-c3ccc(/C=C/c4ccnc5ccccc45)cc3)cc2)cc1	.	-27%	.	.	?	.
COc1cc2c(cc1OC)C(C)N(C(=O)c1c(-c3ccccc3)noc1C)CC2 (stereo not drawn)	i	-18%	6.3µM*	.	-8%	-11
c1cncc(OC2CCN(Cc3ccc4c(c3)CN(Cc3ccc5c(c3)OCCO5)CCO4)CC2)c1	i	.	.	.	.	.
Cn1nnnc1SCC1=C(C(=O)O)N2C(=O)[C@@H](NC(=O)[C@H](OC=O)c3ccccc3)[C@H]2SC1	i	.	.	.	.	.
CC(=O)N1CCCc2cc(S(=O)(=O)N3CCCC(C(=O)N4CCN(c5cc(C)ccc5C)CC4)C3)ccc21 (stereo not drawn)	25µM*!	-4%	-14%	20µM*	13µM*	7
Cc1ccc(NC(=O)C2(C)CCN2C(=O)c2ccccc2CCc2ccccc2)cc1C (stereo not drawn)	i	-23%	.	-33%	2%	.
CCCCCc1cc(=O)oc2c(C(CCN(CC)CC)c3ccc(OC)cc3)c(OC)cc(OC)c12 (stereo not drawn)	32µM*	-101%	?	?	?	-16
NS(=O)(=O)c1ccc(N2N=C(c3ccccc3)CC2c2cccc(F)c2)cc1 (stereo not drawn)	i	-83%	7%	2%	?	-18
CC(C)(C)c1ccc(-c2noc(CCC(N)=O)n2)cc1	i	-10%	-7%	0.32µM*	-12%	-29
CC(O)(c1cccc(F)c1)c1nc(-c2cc(F)cc(F)c2)cs1 (stereo not drawn)	?	-64%	.	0%	11µM*	.
Cc1nc(NCc2c(F)cccc2F)sc1-c1ccn(CCN2CCOCC2)n1	i	.	.	.	.	.
CCN1c2ccccc2N(C)C1(C)c1ccccc1 (stereo not drawn)	i	-102%	-7%	18µM*	8.9µM*	20
N=c1c2c(-c3ccccc3)c(-c3ccccc3)n(Cc3ccco3)c2ncn1Cc1ccccc1	i	-23%	1%	-24%	-5%	-1
CCSc1nnc(NC(=O)NC(C)(C(F)(F)F)C(F)(F)F)s1	i	-41%	1%	-16%	?	-10
SMILES	S2 tox	HepG2 viability	uPA surface inh	ATXN2 expr inh	TGFb SMAD3 inh	Giardia killer
C=CC[n+]1cccc2cc(Br)ccc21	.	4%	.	.	-14%	.
CC(NC(=O)c1ccco1)c1nnc2n1CCN(Cc1cccc(Cl)c1)CC2 (stereo not drawn)	i	.	.	.	.	.
Cc1ccc(CNCc2c(C(=O)O)n(Cc3ccc(C)cc3)c3cc(C)ccc23)cc1	.	-108%	.	?	28µM*	.
Cc1cc(C(=O)Nc2ccccc2-c2nc(CNC(=O)c3cscn3)c(C)o2)c(C)o1	i	.	.	.	.	.
Cc1[nH]cnc1-c1ccc(Cl)cc1	i	.	.	16%	.	.
COCCN(C)C(=O)c1cnn(-c2nccc(-c3cc(OC)ccc3OC)n2)c1C	i	.	.	.	.	.
CC(=O)N(C(C)=O)N1C(=O)/C(=C/c2ccc(Cl)cc2)SC1=S	?	-36%	8%	?	16µM*	-2
O=C1C(Cl)=C(NCc2ccco2)C(=O)c2ccccc21	?	-109%	-17%	-13%	11µM*	11
Cc1ccc(C(=O)N/N=C/c2ccc([N+](=O)[O-])s2)cc1	i	-29%	-14%	2.2µM*	?	-93*
CC(Oc1ccc2c(c1)c1ccnc3c4ccccc4c(=O)n2c13)C(=O)NCCN1CCOCC1 (stereo not drawn)	i	11µM*	?	-2%	0%	12
c1ccc(CN=C(NCc2ccccc2)NCc2ccccc2)cc1	i	22µM*	-10%	?	?	-1
O=S1(=O)CCOC[C@H](CC2CCCCC2)N1Cc1cccc(C(F)(F)F)c1	i	13µM*!	9%	-26%	?	-8
CCCCCCC[n+]1ccc(C)c2ccccc21	.	-4%	.	.	?	.
c1ccc(Nc2cc(Nc3ccccc3)[nH]n2)cc1	?	10µM*	6%	3%	16µM*	-8
O=C1CSC(=S)N1c1cccnc1	i	-36%	-1%	-8%	-4%	11
COc1cccc(-c2ccc3ncnc(NCc4cccs4)c3c2)c1	i	-29%	-3%	-9%	?	-1
Cc1ccc(N(CC(=O)NCCc2ccc(F)cc2)S(=O)(=O)c2ccc(Cl)c([N+](=O)[O-])c2)c(C)c1	?	11µM*	?	?	?	-7
Cc1ccccc1/C=N/Nc1ccnc2cc(Cl)ccc12	.	-103%	-11%	22µM*	10µM*	?
O=C1Nc2cccnc2N(C(=O)CCl)c2ccccc21	20µM*	-74%	-16%	?	?	-20
COc1ccc(Cn2c(-c3ccc(C)cc3)c[n+]3ccccc23)cc1	?	-28%	-15%	17µM*	?	-24
CCn1c2ccccc2c2cc(CN3CCN(Cc4ccc(OC)c(OC)c4)CC3)ccc21	.	-63%	.	.	?	.
